Values joined by “and” are separate entries in the source; they are usually repeats but may differ in a detail not shown here. Equal entries are not always repeated. Records with an inconclusive call do not appear. Active and inactive are the calls of the source. Rule for the calls: active = hit-call score of the fitted dose curve at least 0.9, where 1 is the maximum; inconclusive = response in the unintended direction; inactive = score below 0.9.

This assay in a line: TOX21_p53_BLA_p5_viability: Viability Assessment in the Tox21 HCT-116 p53 Agonism Beta-lactamase Assay, Phase 5 (AID 2283600). An excerpt:
TOX21_p53_BLA_p5 is a cell-based, single-readout assay that uses HCT116, a human intestinal cell line, […] in a 1536-well plate.TOX21_p53_BLA_p5_viability is an assay readout measuring cellular ATP content and detected with CellTiter-Glo Luciferase-coupled ATP quantitation.TOX21_p53_BLA_p5_viability used a type of viability reporter where loss-of-signal activity can be used to understand changes in the cell viability. Furthermore, this assay endpoint can be referred to as a secondary readout, because this assay has produced multiple assay endpoints where this one serves a viability function. To generalize the intended target to other relatable targets, this assay endpoint is annotated to the cell cycle intended target family, where the subfamily is cytotoxicity.
Thawing Method: Place 14 mL of pre-warmed thaw medium into a 15 mL of conical tub. Remove the vial of cells to be thawed from liquid nitrogen and thaw rapidly by placing at 37C in a water bath with gentle agitation for 1-2 minutes. Decontaminate the vial by wiping with 70% ethanol before opening in a biological safety cabinet. Transfer the vial contents drop-wise into 14 mL of thaw medium in a sterile 15-mL conical tub. Centrifuge cells at 900 rpm for 4 minutes and resuspend in thaw medium. Transfer contents to the T75 tissue culture flask containing Thaw Medium and place flask in a humidified 37C/5% CO2 incubator. Switch to growth medium at first passage.Propagation Method: Aspirate medium, rinse once in DPBS, add 0.25% Trypsin/EDTA and swirl to coat the cell evenly. Add an equal volume of Growth Medium to inactivate Trypsin after 2-3 minutes incubation at 37C. Centrifuge cells at 900 rpm for 4 minutes and resuspend in growth medium. Cell should be passage or fed at least twice a week.Assay Protocol: Harvest cells from culture in growth medium and resuspend in assay medium. 2.2 Dispense 4000 cells/5 uL/well into 1536-well black/clear bottom plates using a Multidrop dispenser. After the cells were incubated at 37C for 5 hours, 23 nL of compounds dissolved in DMSO were transferred to the assay plate by a PinTool resulting in a 217-fold dilution. Incubate the plates for 16 hours at 37C, 5% CO2. Add 1 uL of 6X LiveBLAzer FRET B/G (CCF4-AM) Substrate Mixture to each well using a BioRAPTR dispenser and incubate the plates at room temperature for 2 hours. Measure fluorescence intensity at 460 and 530 nm emission and 405 nm excitation by an Envision detector. Data is expressed as the ratio of 460nm/530nm emissions. Add 4 uL of Cell-titer Glo to each well using BioRAPTR and incubate the plates at room temperature for […]. For cell viability readout that measures cytotoxicity, 4 ul/well of CellTiter-Glo reagent was added into the assay plates using a Flying Reagent Dispenser. After 30 min incubation at room temperature, the luminescence intensity in the plates was measured using a ViewLux plate reader.
`FC(F)(F)C(F)(F)C(F)(F)C(F)(F)CCI`: the compound was classed as inactive.

As to `CN(C)Cc1ccccc1O`, the outcome was inactive. The same measure, in the same setting: in the case of `Cc1ccc(S(=O)(=O)NCl)cc1` it was “inactive”; in that of `CNC(=S)NC`, “inactive”; in that of `CCC(=O)OCCc1ccccc1`, “inactive”. On the same count and under the same terms, the result for `c1ccc(B(c2ccccc2)c2ccccc2)cc1` reads “inactive”; that for `COC(=O)C1CCC(C(=O)OC)CC1` (stereo not given), “inactive”; that for `CCCCCC=O`, “inactive”. For the compound `O=S(=O)(O)c1ccc2ccccc2c1`, the call was inactive. As for `CCCCCCOC(=O)c1ccccc1`, the call was inactive.

Regarding `CC(CCl)OP(=O)(OC(C)CCl)OC(C)CCl` (stereo not given), the compound was called inactive.

On to `O=C(C=Cc1ccccc1)OCC=Cc1ccccc1`, for which the call was inactive. With `CCCCCCCCCCCCCCCC[N+](C)(C)Cc1ccccc1`, the AC50 (as a rule, the midpoint of the concentration-response curve, whichever way the signal moves) was 57.9 µM (active) and 23 µM (active). Consider `CCCCOc1ccc(N)cc1`, for which the compound was classed as inactive.

`C1COCCN1`: the outcome was inactive. As for `C#C[C@]1(O)CC[C@H]2[C@@H]3CCc4cc(OC)ccc4[C@H]3CC[C@@]21C`, the compound was classed as inactive. On the same count and under the same terms, in the case of `OC[C@@H](O)[C@@H](O)[C@H](O)[C@@H](O)CO` it was “inactive”.

As to `CCN(CC)c1ccc2c(C)cc(=O)oc2c1`, the outcome was inactive. For the compound `C(=C(c1ccccc1)c1ccccc1)c1ccccc1`, the outcome was inactive. Same read-out and setting: in the case of `CC(Cc1ccc(O)c(O)c1)C(C)Cc1ccc(O)c(O)c1` (stereo not given) it was “inactive”; in that of `Nc1ccc([N+](=O)[O-])cc1O`, “inactive”.

For the compound `O=C(OCCOCCOCCOC(=O)c1ccccc1)c1ccccc1`, the compound was classed as inactive. `CCc1ccc(C(c2ccc(CC)cc2)C(Cl)Cl)cc1`: the call was inactive.

In the case of `CCCCCCOC(=O)c1ccccc1O`, the call was inactive. Same read-out and setting: in the case of `Nc1ccc(S(=O)(=O)Nc2nccs2)cc1` it was “inactive”.

The values are drawn from PubChem BioAssay (EPA / NIEHS).
